From PubChem BioAssay (EPA / NIEHS) come the findings set out here.

A short description of assay [1]: ATG_XTT_Cytotoxicity: Cytotoxicity Assessment in the Attagene TRANS-FACTORIAL HepG2 Assay (AID 2283584).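 As to AC50: XTT signal for cell number as viability in transfected HepG2 cells; cells exposed to compound for 24 h before reading; active means loss of viability signal versus DMSO baseline.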 In short, it runs like this: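 HepG2 cells transiently transfected with GAL4-UAS multiple reporter units, dosed 24 h; cytotoxicity read by XTT as loss of signal versus DMSO baseline.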
A short description of assay [2]: TOX21_p53_BLA_p2_viability: Viability Assessment in the Tox21 HCT-116 p53 Agonism Beta-lactamase Assay, Phase 2 (AID 2283591).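 Also: compound exposure lasted 16 h at 37 °C; actives lower the ATP signal meaning cytotoxicity.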 The gist of the method:
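HCT-116 p53-bla cells (4000/well) rested 5 h at 37C, then received compounds in DMSO (217-fold dilution) for 16 h at 37C, 5% CO2. After the CCF4 read, CellTiter-Glo was added; ATP luminescence was read after 30 min at room temperature.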

“And” between values parts separate entries of the source, which are not always exact repeats. Identical values can stand only once. Records with an inconclusive call do not appear. The source made the active and inactive calls. The calls were made as follows: active = hit-call score of the fitted dose curve at least 0.9, where 1 is the maximum; inconclusive = response in the unintended direction; inactive = score below 0.9.

Take `CC(C)[C@H](C(=O)OC(C#N)c1cccc(Oc2ccccc2)c1)c1ccc(OC(F)F)cc1` (stereo partly drawn): the compound was classed as inactive in assay [1] and in assay [2].
Take `C[CH2][Hg][S]c1ccccc1C(=O)O`: the result in assay [1] was inactive. Further, in assay [2], the AC50 (usually the concentration giving half of the maximal activity seen) is 32 µM (active) and 18.4 µM (active).
On to `Cc1cc(Cl)ccc1OC(C)C(=O)O` (stereo not drawn), for which the compound was classed as inactive in assay [1] and in assay [2].
Consider `C=CC(=O)OCC(COC(=O)C=C)(COC(=O)C=C)COC(=O)C=C`, for which the AC50 in assay [1] was 73.8 µM (active); in assay [2] it was 16.6 µM (active).
Regarding `COc1ccc(N)cc1`, the result in assay [1] and in assay [2] was inactive.
With `CC(C)(C#N)N=NC(C)(C)C#N`, the compound was classed as inactive in assay [1] and in assay [2].
As for `Clc1cc(C(Cl)(Cl)Cl)cnc1Cl`, the compound was called inactive in assay [1] and in assay [2].
Take `O=[N+]([O-])c1ccc(Cl)c([N+](=O)[O-])c1`: the AC50 in assay [1] was 20.2 µM (active); in assay [2], 45.5 µM (active) and 39.7 µM (active).
Take `CC(O)(CS(=O)(=O)c1ccc(F)cc1)C(=O)Nc1ccc(C#N)c(C(F)(F)F)c1` (stereo not drawn): the compound was classed as inactive in assay [1] and in assay [2].
Regarding `O=[N+]([O-])c1cccc2ccccc12`, the compound was called inactive in assay [1] and in assay [2].
Regarding `CCOP(=S)(OCC)OP(=S)(OCC)OCC`, the call in assay [1] and in assay [2] was inactive.
`CCCCCCCCCCCCN(C)C`: the compound was classed as inactive in assay [1] and in assay [2].
For the compound `C=CCN=C=S`, the call in assay [1] and in assay [2] was inactive.
Regarding `Cc1cc(C(C)(C)c2ccc(O)c(C)c2)ccc1O`, the outcome in assay [1] and in assay [2] was inactive.
In the case of `CCCCOC(C)=O`, the compound was classed as inactive in assay [1] and in assay [2].
For `O=C1C[C@@H]2OCC=C3CN4CC[C@]56c7ccccc7N1[C@H]5[C@H]2[C@H]3C[C@H]46`, the outcome in assay [1] and in assay [2] was inactive.
`CCCCCCCCCCCCCl`: the compound was called inactive in assay [1] and in assay [2].
Turning to `Cc1cc(Cl)ccc1O`, the result in assay [1] and in assay [2] was inactive.
Regarding `O=S(=O)(c1ccc(Cl)cc1)c1cc(Cl)c(Cl)cc1Cl`, the outcome in assay [1] and in assay [2] was inactive.
